Results on 62 molecules are retold here after PubChem BioAssay AID2314 (National Center for Advancing Translational Sciences (NCATS), 2010).

Hit rate of the full screen: of about 300,000 compounds, about 37,000 (12%) were called active. For the sample, actives were picked, then their nearest neighbours and some compounds at random. Unmarked numbers belong to inactive results. Cut-off read from the data, not from the text of the source: active = max response mostly above about 13% (no sharp cut-off); inactive = mostly below about 14%.

The nature of this test: Cycloheximide Counterscreen for Small Molecule Inhibitors of Shiga Toxin. Note: read at 38.3 µM for the half of the compounds with a filed dose; 0% is about no effect. The following applies: cell reporter, cycloheximide protein synthesis inhibition counterscreen; hits give high values. On the technique in general: The purpose of a counterscreen is to sort out artefacts and off-target activity.
Take `COc1cccc(OC)c1C(=O)Nc1c(C(=O)N2CCN(c3ccccn3)CC2)oc2ccccc12`: the max response is -0.82%.

`COc1ccc(CCn2c(NN=C3CCCC3)nc3c2c(=O)[nH]c(=O)n3C)cc1`: the max response is 0.589%.

With `COc1cc(N=Cc2c(O)[nH]c3ccccc23)cc(OC)c1OC`, the max response was 6.65%.

As for `COc1ccc(CN2CCC(c3nc4ccc(Cl)cc4[nH]3)CC2)cc1`, the max response was -5.26%.

As to `O=C(COC(=O)/C(=C/c1cccs1)c1cccs1)NCc1ccccc1Cl`, the max response was -3.92%.

In the case of `Cc1ccc(C(=O)NCCNS(=O)(=O)c2ccccc2)cc1`, the max response is -4.96%.

As for `Cc1cc(-c2cccs2)nc(-n2cccc2)n1`, the max response was 16.4%.

For the molecule `Cc1ccc(S(=O)(=O)N/N=C(\c2ccccc2)C2CC2)cc1`, the max response is -0.529%.

On to `O=S(=O)(Nc1cccc2cccnc12)c1cccc2cccnc12`, for which the max response was -4.18%.

Regarding `CCOC(=O)Cc1csc(NC(=O)CSc2nc(C)cc(=O)[nH]2)n1`, the max response was -1.4%.

For `Cc1cc2cc(CNC(=O)c3cccs3)ccc2[nH]1`, the max response is 24.1% (active).

With `COc1ccccc1C(=O)COC(=O)CNS(=O)(=O)c1ccc(NC(C)=O)cc1`, the max response was 3.07%.

Take `Cc1ccccc1NC(=O)c1cc(S(=O)(=O)Nc2cccc(C(=O)O)c2)ccc1Cl`: the max response is -4.93%.

On to `COc1cc(C(=O)N2CCN(C/C=C/c3ccccc3)CC2)cc(OC)c1C`, for which the max response is -2.42%.

In the case of `CC(C)c1nc(CNC(=O)CC2C(=O)NCCN2Cc2cccc(F)c2F)cs1` (configuration not stated), the max response was -2.45%.

For `CCC1Sc2ccc(S(=O)(=O)CCC(=O)NCc3cccs3)cc2NC1=O` (configuration not stated), the max response was 15.6%.

Consider `COc1ccc(N(C)C(=O)C2CCN(S(=O)(=O)c3cccc4nsnc34)CC2)cc1`, for which the max response is -1.67%.

For the molecule `CC(=O)Nc1ccc(NC(=O)CCCNC(=O)c2ccc(Cl)cc2)cc1`, the max response was -0.304%.

With `CC(=O)N(CCCN(C)C)c1nc2ccc(C)cc2s1`, the max response was 7.76%.

In the case of `Cc1csc(Nc2ccc(Cl)cc2)[n+]1-c1ccc(Cl)cc1`, the max response is 8.25%.

For the molecule `COc1ccc(N2CC(C(=O)NCCS(=O)(=O)N3CCN(c4ccccc4)CC3)CC2=O)cc1` (configuration not stated), the max response was 5.23%.

For the molecule `Cc1ccc(C(=O)Nc2ccc3c(c2)OCO3)cc1S(=O)(=O)N1CCCCC1`, the max response is 19.6% (active).

For `Cn1c(CSCC(=O)Nc2ccccc2)nnc1SCc1ccccc1`, the max response is 1.76%.

For `Cc1ccc2nc(SCc3cn4c(C)cc(C)nc4n3)[nH]c2c1`, the max response was -4.98%.

`Cc1nnc(C)c2c(C)n(N)c(C)c12`: the max response was -2.66%.

For the molecule `Cc1cccc(CC(=O)N2CCN=C2SCc2ccc([N+](=O)[O-])cc2)c1`, the max response was -3.02%.

With `COc1ccc(/C=N/NC(=O)Nc2ccc3nsnc3c2)c(OC)c1`, the max response was -1.93%.

Turning to `Cc1cccc(NC(=O)c2sc3nc(N4CCOCC4)c4c(c3c2N)CCCC4)c1`, the max response was 14.3% (active).

In the case of `CC1CC(C)CN(S(=O)(=O)c2cccc3nonc23)C1` (configuration not stated), the max response is -1.35%.

Take `CCOC(=O)C1(CCOc2ccccc2)CCN(Cc2cc(OC)c(O)cc2Cl)CC1`: the max response is -2.51%.

As for `COC(=O)c1ccc(COc2cc([N+](=O)[O-])cc3cccnc23)cc1`, the max response was 0.536%.

For the molecule `CCOC(=O)C1(Cc2ccccc2C)CCCN(S(C)(=O)=O)C1` (configuration not stated), the max response was 2.45%.

On to `CCn1c(CNc2ccc(OC)cc2)nnc1SCC(=O)c1ccc(OC)cc1`, for which the max response was 25.8% (active).

For `Cc1cnc(NC(=O)CSc2c(Cl)cccc2Cl)s1`, the max response was 5.96%.

For `CN(C)S(=O)(=O)c1cccc(NC(=S)NCc2ccc3c(c2)OCO3)c1`, the max response was 0.966%.

For `COc1cccc(CNC(=O)COc2cc(O)c3c(c2)OC(C)(C)CC3=O)c1`, the max response is 6.81%.

`COc1ccc(S(=O)(=O)N/N=C\c2ccc(OC)c(COc3ccc(C)cc3[N+](=O)[O-])c2)cc1`: the max response is -1.1%.

For the molecule `Cc1ccc(NC(=S)N(CCN(C)C)Cc2cccs2)cc1C`, the max response was -3.5%.

Consider `COc1ccc(-c2cc(C(=O)N3CCN(c4ccc(F)cc4)CC3)no2)cc1`, for which the max response is -1.58%.

Consider `COCCCNC(=S)NC(=O)c1ccccc1`, for which the max response is 36.8% (active).

Consider `O=S(=O)(Cc1noc(-c2ccc(OC(F)(F)F)cc2)n1)c1ccc(F)cc1`, for which the max response was 22.3% (active).

Regarding `O=C(NC(=S)Nc1ccccc1C(=O)O)c1ccc(-c2ccc(Br)cc2)o1`, the max response was 45.5% (active).

Regarding `O=C(NCCc1ccc(F)cc1)c1n[nH]c2ccccc12`, the max response was 43.7% (active).

As to `C/C(=N\NC(=O)CC(C)C)c1c(C(F)(F)F)[nH]n(-c2nc3ccccc3s2)c1=O`, the max response is 35.6% (active).

Take `O=C(COc1ccccc1Cl)N1CCCCCCC1`: the max response was 4.62%.

As for `COc1ccc(-n2c(C)cc(C(=O)CN3C(=O)NC4(CCc5ccccc54)C3=O)c2C)cc1` (configuration not stated), the max response is 3.03%.

With `CCCCc1ccc(NC(=S)NCCCN2CCOCC2)cc1`, the max response was 12%.

On to `O=C(C1CCCO1)N1CCN(C(=S)Nc2cccc(Cl)c2)CC1` (configuration not stated), for which the max response is 2.71%.

Regarding `Cc1cccc(C(=O)Nc2ccccc2-c2nnn(CC(=O)Nc3ccc4c(c3)OCCO4)n2)c1`, the max response is -4.9%.

With `O=C(Nc1cccc(-c2nnc(-c3ccccc3)o2)c1)C1CCCO1` (configuration not stated), the max response was 37.3% (active).

As to `Cc1cc(C(C)(C)C)n2nc(C)c(-c3ccccc3)c2n1`, the max response was -2.81%.

Take `COc1ccc(OC)c(C(=O)c2ccc(C(=O)N3CCN(Cc4csc(C)n4)CC3)cc2)c1`: the max response was -2.77%.

In the case of `NC(=S)N/N=C/c1ccc([N+](=O)[O-])cc1`, the max response is 2.05%.

With `COc1ccc(-c2ccc(CCC(=O)O)n2NC(=O)c2ccc(C(C)(C)C)cc2)cc1`, the max response was 15.2%.

As to `Cc1ccc(-n2c(C)cc(/C=C(\C#N)C(=O)NCC3CCCO3)c2C)cc1` (configuration not stated), the max response was 50.5% (active).

Take `CCN(CC)C(=O)CSc1nnc(-c2cccc(OC)c2)o1`: the max response is 41% (active).

Take `COC(=O)CCSc1cc([N+](=O)[O-])cc2c1c(C1OCCS1)nn2-c1ccccc1` (configuration not stated): the max response was -3.43%.

For the molecule `CC(C)(C)NC(=O)c1ccc(Cn2cc(C(F)(F)F)ccc2=O)cc1`, the max response is -2.26%.

`COC(=O)c1ccc(C(=O)OC)c(NC(=S)N2CCN(c3ccc(F)cc3)CC2)c1`: the max response is -7.21%.

Consider `Cc1ccc(CNC(=O)C2(C(F)(F)F)C/C(=C\CCO)CCCO2)o1` (configuration not stated), for which the max response is 7.26%.

For the molecule `O=C(Nc1ncc([N+](=O)[O-])s1)C1COc2ccccc2O1` (configuration not stated), the max response is 49.4% (active).

In the case of `Cc1ccc(CCN2CC(C(=O)NCCc3ccccc3)CC2=O)cc1` (configuration not stated), the max response is 20.4%.
